{"source": "PubChem BioAssay AID488890", "about": "(Southern Research Specialized Biocontainment Screening …, 2010)", "note": "Hit rate of the full screen: of about 320,000 compounds, about 1,300 (0.41%) were called active. About 3% were inconclusive and are not listed. The rule behind the calls is not given here. A selection follows. Potency and affinity values are given separately."}
{"assay": "growth inhibition of non-replicating M. tuberculosis (AID 488890);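 note: plate controls were DMSO cells for no effect and high antibiotic wells for full effect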", "details": "Mycobacterium tuberculosis non-replicating, at 25 µM, stronger effect = higher value", "units": {"inhibition": "%"}}
{"smiles": "COc1ccc(CN2CCNC(=O)C2CC(=O)N(C)Cc2nccn2C)cc1OC", "note": "(stereo not given)", "inhibition": -4.39}
{"smiles": "NS(=O)(=O)c1ccc(CNC(=O)c2ccc3c(c2)OCO3)cc1", "inhibition": -8.29}
{"smiles": "CC1CCC2C(=O)N(c3cccc(C(=O)Nc4ccc(F)cc4)c3)C(=O)C2C1", "note": "(stereo not given)", "inhibition": 0.0133}
{"smiles": "Cc1cc(C)c[n+](CC(=O)c2ccc(C)c([N+](=O)[O-])c2)c1", "inhibition": 11.3}
{"smiles": "COc1ccc(Cl)cc1NC(=O)CN(C)C(=O)/C=C/c1ccco1", "inhibition": 25.2}
{"smiles": "CCc1nc2ccccc2n1CC(=O)N1CCN(S(=O)(=O)c2cccc(C(F)(F)F)c2)CC1", "inhibition": 11.4}
{"smiles": "Cc1ccc(NC(=O)C2CCN(C(=O)c3ccc(Cl)cc3)CC2)nc1", "inhibition": 11.3}
{"smiles": "C/C(=N\\Nc1ccc(Cl)cc1)c1ccncc1", "inhibition": 31.7}
{"smiles": "CCCOc1ccc(CCC(=O)N/N=C/c2ccncc2)cc1", "inhibition": 25.7}
{"smiles": "Cc1ccc(NC(=O)CCC(=O)N/N=C/c2ccc([N+](=O)[O-])o2)cc1C", "inhibition": 8.35}
{"smiles": "Cc1ccccc1OCC(=O)N/N=C/c1ccc([N+](=O)[O-])o1", "inhibition": 78.1}
{"smiles": "CCCOc1ccc(CCC(=O)N/N=C/c2ccco2)cc1", "inhibition": 64.4}
{"smiles": "CCCC(=O)Nc1ccc(C(=O)N/N=C/c2ccc([N+](=O)[O-])o2)cc1", "inhibition": 77.6}
{"smiles": "Cc1ccc(OCC(=O)N/N=C/c2ccco2)cc1", "inhibition": 36.5}
{"smiles": "O=S(=O)(Nc1ccc(Nc2ccccc2)cc1)c1ccc(F)cc1", "inhibition": 45.8}
{"smiles": "O=C(COC(=O)c1ccc2ncsc2c1)NCc1ccccc1Cl", "inhibition": 19.4}
{"smiles": "CC(=O)Nc1ccc(S(=O)(=O)N2CCSC2C(=O)O)cc1", "note": "(stereo not given)", "inhibition": 1.73}
{"smiles": "CCN(CC)S(=O)(=O)c1ccc(Oc2ccccc2)cc1", "inhibition": 30.3}
{"smiles": "COc1ccc2c(Cl)c(C(=O)N/N=C/c3c(C)[nH]c4ccccc34)sc2c1", "inhibition": -5.52}
{"smiles": "CC(C)C(c1nnnn1Cc1ccccc1)N1CCc2ccccc2C1", "note": "(stereo not given)", "inhibition": 11}
{"smiles": "Cc1cccc(N2C(=O)/C(=C/c3ccccn3)SC2=S)c1", "inhibition": 0.34}
{"smiles": "Cc1ccc(C)c2[nH]c(=O)c(CCNC(=O)c3ccc(Br)o3)cc12", "inhibition": -3.61}
{"smiles": "COc1ccc(CCNC(=O)COc2ccc(-c3ccc(C)cc3)cc2)cc1OC", "inhibition": 25.9}
{"smiles": "O=C(Nc1ccc(Cl)c(Cl)c1)Nc1ccc(Br)cc1F", "inhibition": 75.2}
{"smiles": "O=[N+]([O-])c1ccc(-n2nnnc2-c2ccccc2)cc1", "inhibition": -9.53}
{"smiles": "O=[N+]([O-])c1cccc(-c2nnnn2-c2cccc(F)c2)c1", "inhibition": -0.82}
{"smiles": "CC(C)[C@H](NC(=O)C1CCN(S(=O)(=O)c2ccc(F)cc2)CC1)C(=O)NCc1ccco1", "inhibition": 8.72}
{"smiles": "COc1cc(OC)cc(C(=O)N[C@H](C(=O)OCC(N)=O)C(C)C)c1", "inhibition": -12.8}
{"smiles": "CCNC(=O)N(C)C[C@H]1N[C@@](C)(C(=O)OC)[C@H]2C(=O)N(C)C(=O)[C@@H]12", "inhibition": 2.38}
{"smiles": "CNC(=S)NNc1nc(N2CCOCC2)nc(N2CCOCC2)n1", "inhibition": -5}
{"smiles": "Cc1ccc(NC(=O)C2=C(O)c3sccc3N(C)S2(=O)=O)cc1", "inhibition": 18.9}
{"smiles": "CCCC(=O)N/N=C1\\CS(=O)(=O)N(C)c2ccsc21", "inhibition": 1.81}
{"smiles": "Cc1cccc(C(=O)N/N=C2\\CS(=O)(=O)N(C)c3ccsc32)c1", "inhibition": 56.1}
{"smiles": "CN1c2ccsc2/C(=N/NC(=O)c2c(F)cccc2F)CS1(=O)=O", "inhibition": -25.7}
{"smiles": "Cc1ccccc1NC(=O)C1C2C=CC(C3CC23)C1C(=O)O", "note": "(stereo not given)", "inhibition": -10.4}
{"smiles": "Cc1ccc(NC(=O)c2ccc3snnc3c2)cc1C", "inhibition": -6.47}
{"smiles": "O=C(CCN1CCN(C/C=C/c2ccccc2)CC1)Nc1ccccc1F", "inhibition": -1.04}
{"smiles": "COc1ccc2[nH]c(=O)c(C(=O)O)cc2c1", "inhibition": -0.72}
{"smiles": "O=C(N/N=C/c1ccccn1)c1ccc(NC(=O)c2cccc([N+](=O)[O-])c2)cc1", "inhibition": 7.23}
{"smiles": "O=C(N/N=C/c1ccc2nccnc2c1)c1cccc([N+](=O)[O-])c1", "inhibition": -21.3}
{"smiles": "O=C(N/N=C/c1ccccn1)c1ccc([N+](=O)[O-])cc1Cl", "inhibition": 74.4}
{"smiles": "O=C(N/N=C/c1ccccn1)c1ccncc1", "inhibition": 75.3}
{"smiles": "CCCCC(CCC(=O)Nc1ccn(-c2ccccc2)n1)C(=O)O", "note": "(stereo not given)", "inhibition": -15.5}
{"smiles": "Cc1nnc(C)n1N", "inhibition": -10.3}
{"smiles": "COc1ccc(NC(=O)CN2CCN(C(=O)C3CCCO3)CC2)c(OC)c1", "note": "(stereo not given)", "inhibition": -13.5}
{"smiles": "O=C(NC1CCOc2ccccc21)c1ccccn1", "note": "(stereo not given)", "inhibition": 75.5}
{"smiles": "O=C(NC1CCCc2ccccc21)c1ccc(Cl)nc1", "note": "(stereo not given)", "inhibition": 72.1}
{"smiles": "COc1ccc2ccccc2c1/C=N/Nc1ccc(Cl)c(C(=O)O)c1", "inhibition": -12.5}
{"smiles": "O=C(O)c1cc(N/N=C/c2c(O)ccc3ccccc23)ccc1Cl", "inhibition": 0.25}
{"smiles": "CC(C)(C)OCC1CO1", "note": "(stereo not given)", "inhibition": -2.36}
{"smiles": "Cc1ccccc1SCC(=O)Nc1ccc(N2CCOCC2)cc1", "inhibition": 0.16}
{"smiles": "COc1ccccc1Nc1nn2c(=O)c3ccc(C(=O)N4CCC(C)CC4)cc3nc2s1", "inhibition": 33.4}
{"smiles": "COc1ccc(OCCNc2cc(Cl)ccc2[N+](=O)[O-])cc1", "inhibition": -1.86}
{"smiles": "COc1nc(OC)nc(Oc2ccc(Cl)cc2[N+](=O)[O-])n1", "inhibition": 2.78}
{"smiles": "CCc1ccccc1OCCCN1CCCC1", "inhibition": 4.44}
{"smiles": "Cc1cc(-n2cnnn2)ccc1C(C)C", "inhibition": 9.21}
{"smiles": "Cn1c(-c2ccc(Cl)cc2)cnc1N", "inhibition": 52.6}
{"smiles": "Nc1cccn2c(-c3ccc(Cl)c(Cl)c3)cnc12", "inhibition": 54.7}
{"smiles": "COc1ccc(C(C)=O)cc1CSc1nc(C)cc(C)n1", "inhibition": 6.97}
{"smiles": "O=C(O)C(Br)CBr", "note": "(stereo not given)", "inhibition": 20.6}
{"smiles": "CCCNC(=O)Cn1sc2nc(C)cc(C)c2c1=O", "inhibition": 2.63}
{"smiles": "Cc1cccc(N2CCN(C(=O)Cn3nc(C)n4cccc4c3=O)CC2C)c1", "note": "(stereo not given)", "inhibition": -17.1}
{"smiles": "Cc1c(Cl)cccc1NC(=O)Cn1cc(C(F)(F)F)cc(Cl)c1=O", "inhibition": 3.98}
{"smiles": "Cc1cc(C)c2c(=O)n(CC(=O)NC3CCCC3)sc2n1", "inhibition": 6.3}
{"smiles": "Cc1cc(C)c2c(=O)n(CC(=O)N3CCC(N4CCCCC4)CC3)sc2n1", "inhibition": -11.9}
{"smiles": "Cc1c(Cl)cccc1NC(=O)Cn1cccc1", "inhibition": 4.11}
{"smiles": "COCCCn1nnnc1SCC(=O)N1c2ccccc2CC1C", "note": "(stereo not given)", "inhibition": 0.95}
{"smiles": "CC(=O)Nc1ccc2c(c1)C(=O)N(C1CCCCC1)C2=O", "inhibition": -7.24}
{"smiles": "CCOc1ccc(OCCC(=O)OCC(=O)N2CCN(S(=O)(=O)c3ccc(Cl)cc3)CC2)cc1", "inhibition": 40.6}
{"smiles": "Cc1ccc(NC(=O)C(C)SCc2nc3sc(C)c(C)c3c(=O)[nH]2)nc1", "note": "(stereo not given)", "inhibition": -7.05}
{"smiles": "C[C@H](NC(=O)[C@@H]1Cc2ccccc2CN1C(=O)OC(C)(C)C)C(=O)NCC1CCCO1", "note": "(stereo not given in full)", "inhibition": 6.8}
{"smiles": "Nc1nc2ccccc2n1CCOc1ccc(F)cc1", "inhibition": 11}
{"smiles": "CC(=O)Nc1nc2ccccc2n1CCN(C)C", "inhibition": 14.6}
{"smiles": "Nc1nc2ccccc2n1CCOc1ccc(Cl)cc1", "inhibition": 79}
{"smiles": "O=C(O)c1ccc(NCc2nc3ccccc3n2CCOc2ccccc2Cl)cc1", "inhibition": 30.7}
